Molecules are shown by their SMILES. For some of these results: Results with a measured potency or affinity are listed apart.

Common to all, as to parameters: scale not given: direction of the effect not stated beside the values
Experiment [1] concerns the target Protein translocase subunit SecA (Escherichia coli (strain K12)) (UniProt P10408). In words: Assay to Identify E. coli SecA ATPase Inhibitors. The experiment is classed as functional. The settings on record: 30 µM.
For experiment [2], the target named is T1, Ubiquitin-activating enzyme e1, putative (Leishmania donovani (strain BPK282A1)) (UniProt E9BSI1).
T1 sequence (whole entry): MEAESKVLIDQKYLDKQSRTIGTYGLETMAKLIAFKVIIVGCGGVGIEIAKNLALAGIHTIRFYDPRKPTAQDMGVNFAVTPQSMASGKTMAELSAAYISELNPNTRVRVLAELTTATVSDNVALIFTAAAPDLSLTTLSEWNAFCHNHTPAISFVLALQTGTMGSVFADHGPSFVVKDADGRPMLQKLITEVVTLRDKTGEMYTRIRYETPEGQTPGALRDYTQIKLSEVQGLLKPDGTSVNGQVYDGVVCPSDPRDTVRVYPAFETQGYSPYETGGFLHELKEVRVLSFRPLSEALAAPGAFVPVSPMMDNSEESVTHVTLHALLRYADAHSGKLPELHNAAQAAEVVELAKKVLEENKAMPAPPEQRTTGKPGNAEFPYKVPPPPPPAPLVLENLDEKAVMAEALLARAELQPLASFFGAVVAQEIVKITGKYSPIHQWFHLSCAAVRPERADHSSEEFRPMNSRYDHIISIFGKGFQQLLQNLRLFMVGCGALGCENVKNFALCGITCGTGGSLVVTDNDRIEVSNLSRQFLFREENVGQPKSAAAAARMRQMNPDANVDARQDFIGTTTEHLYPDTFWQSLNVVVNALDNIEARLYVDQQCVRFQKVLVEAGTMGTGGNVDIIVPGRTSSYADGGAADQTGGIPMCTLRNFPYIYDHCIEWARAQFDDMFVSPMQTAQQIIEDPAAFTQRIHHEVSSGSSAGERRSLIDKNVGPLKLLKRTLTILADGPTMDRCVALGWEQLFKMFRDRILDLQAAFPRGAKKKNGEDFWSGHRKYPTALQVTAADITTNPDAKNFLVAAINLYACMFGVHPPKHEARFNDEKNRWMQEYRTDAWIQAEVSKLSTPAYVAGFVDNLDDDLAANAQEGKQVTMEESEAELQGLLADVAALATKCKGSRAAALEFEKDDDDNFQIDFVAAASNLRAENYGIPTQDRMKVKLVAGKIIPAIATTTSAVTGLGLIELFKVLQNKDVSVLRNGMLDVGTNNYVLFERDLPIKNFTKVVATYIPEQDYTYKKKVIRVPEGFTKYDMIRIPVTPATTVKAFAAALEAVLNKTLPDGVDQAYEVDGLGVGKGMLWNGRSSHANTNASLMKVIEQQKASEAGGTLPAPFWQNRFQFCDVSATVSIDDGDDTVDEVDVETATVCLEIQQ
Put plainly: Leishmania donovani Ubiquitin Activating Enzyme (LdE1). The experiment is classed as functional. As to conditions: 30 µM.

The target in experiment [3] is AMP-activated protein kinase, AMPK (Homo sapiens) (UniProt P54646+O43741+P54619+Q9UGJ0+Q9Y478+Q13131+Q9UGI9). In words: AMP-dependent Kinase enzyme assay. An in vitro enzyme assay that detects ADP turnover that is directly proportional to AMPK activity. This uses naive AMPK that is activated during the assay with MK-8722. In kind it is functional. The settings on record: 30 µM.

The target in experiment [4] is Sialic acid-binding Ig-like lectin 9 (Homo sapiens) (UniProt Q9Y336). In words: Hs-Siglec9 ALPHAscreen SOP 20170721. The settings on record: 10 µM.
A further experiment concerns Trypanosoma cruzi. In words: Trypanosoma cruzi phosphomannomutase and mannose-1-phosphate guanylyltransferase assay. The experiment is classed as functional. The settings on record: 10 µM.
Experiment [5] addresses T2, Arginase-2, mitochondrial (Homo sapiens) (UniProt P78540).
T2 sequence (whole entry): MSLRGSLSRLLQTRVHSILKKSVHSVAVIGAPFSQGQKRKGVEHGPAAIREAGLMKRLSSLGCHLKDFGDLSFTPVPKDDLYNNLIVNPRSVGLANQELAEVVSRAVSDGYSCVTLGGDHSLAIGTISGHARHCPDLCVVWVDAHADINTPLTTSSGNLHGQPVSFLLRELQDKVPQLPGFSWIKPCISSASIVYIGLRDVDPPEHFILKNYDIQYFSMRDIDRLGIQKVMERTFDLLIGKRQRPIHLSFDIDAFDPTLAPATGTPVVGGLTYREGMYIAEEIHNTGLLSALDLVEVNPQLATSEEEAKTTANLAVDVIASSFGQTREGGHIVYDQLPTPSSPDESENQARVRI
Put plainly: in vitro enzyme assay to detect the production of urea directly proportional to the activity of Arginase II. Note: in the data most compounds retested in dose-response had high values. In kind it is functional. The settings on record: 33.3 µM.

Experiment [6] has as its target T3, Proteasome subunit beta (Trypanosoma cruzi) (UniProt O96673).
T3 sequence (whole entry): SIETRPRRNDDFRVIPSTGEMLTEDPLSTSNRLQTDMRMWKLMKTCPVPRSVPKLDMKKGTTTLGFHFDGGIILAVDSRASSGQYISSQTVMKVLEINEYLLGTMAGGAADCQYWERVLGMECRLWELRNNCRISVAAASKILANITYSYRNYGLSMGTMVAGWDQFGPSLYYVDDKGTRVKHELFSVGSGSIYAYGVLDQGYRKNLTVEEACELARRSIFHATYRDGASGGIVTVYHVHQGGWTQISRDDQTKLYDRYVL
In words: Trypanosoma cruzi proteasome chymotrypsin-like activity (TcProtChymo) assay. Note: in the data most compounds retested in dose-response had high values. The experiment is classed as functional. As to conditions: 9.37 µM.

For the next experiment, the species on record is Homo sapiens. In words: To identify inhibition of the IFN signalling (Jak-Stat) pathway via expression of an eGFP reporter gene under the control of an IFN-stimulated response element (ISRE) containing MxA promoter. In kind it is functional. As to conditions: 30 µM. A general note: Reporter assays use an easily measured gene product as a stand-in for the process of interest.

For experiment [7], the target named is T4, Tyrosyl-tRNA synthetase, putative (Trypanosoma cruzi (strain CL Brener)) (UniProt Q4DSP6).
T4 sequence (whole entry): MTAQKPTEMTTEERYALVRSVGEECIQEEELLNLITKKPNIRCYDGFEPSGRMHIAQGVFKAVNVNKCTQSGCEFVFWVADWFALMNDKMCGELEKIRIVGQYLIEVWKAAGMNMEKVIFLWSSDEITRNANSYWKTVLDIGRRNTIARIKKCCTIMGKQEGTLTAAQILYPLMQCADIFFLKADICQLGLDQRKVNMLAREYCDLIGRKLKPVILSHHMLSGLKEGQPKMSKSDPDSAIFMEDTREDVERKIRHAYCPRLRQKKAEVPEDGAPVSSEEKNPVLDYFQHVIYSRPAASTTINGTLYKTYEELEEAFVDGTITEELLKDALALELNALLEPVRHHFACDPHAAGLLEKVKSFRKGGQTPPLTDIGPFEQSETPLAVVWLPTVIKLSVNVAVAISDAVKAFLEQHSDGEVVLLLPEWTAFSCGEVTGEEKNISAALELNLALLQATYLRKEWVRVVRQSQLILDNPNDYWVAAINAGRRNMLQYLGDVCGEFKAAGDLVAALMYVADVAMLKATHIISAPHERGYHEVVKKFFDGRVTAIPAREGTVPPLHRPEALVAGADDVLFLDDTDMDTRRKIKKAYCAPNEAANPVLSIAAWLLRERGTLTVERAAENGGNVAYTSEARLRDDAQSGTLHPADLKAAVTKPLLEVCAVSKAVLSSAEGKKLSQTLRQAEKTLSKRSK
Put plainly: Trypanosoma cruzi tyrosyl tRNA synthetase (TcYRS) _High Tyrosine SOP. Note: in the data most compounds retested in dose-response had high values. In kind it is functional. The settings on record: 30 µM.

In experiment [8] the target is T4, Tyrosyl-tRNA synthetase, putative (Trypanosoma cruzi (strain CL Brener)). In words: Trypanosoma cruzi tyrosyl tRNA synthetase (TcYRS) SOP. In kind it is functional. The settings on record: 30 µM.
Experiment [9] concerns the target Chromo domain-containing protein 1 (Saccharomyces cerevisiae (strain ATCC 204508 / S288c) (Baker's yeast)) (UniProt P32657). Put plainly: ScCHD-1 Enzyme Inhibition Assay. Note: in the data most compounds retested in dose-response had high values. In kind it is functional. As to conditions: 30 µM.

Sequence of Protein translocase subunit SecA (Escherichia coli (strain K12)) (P10408 whole entry): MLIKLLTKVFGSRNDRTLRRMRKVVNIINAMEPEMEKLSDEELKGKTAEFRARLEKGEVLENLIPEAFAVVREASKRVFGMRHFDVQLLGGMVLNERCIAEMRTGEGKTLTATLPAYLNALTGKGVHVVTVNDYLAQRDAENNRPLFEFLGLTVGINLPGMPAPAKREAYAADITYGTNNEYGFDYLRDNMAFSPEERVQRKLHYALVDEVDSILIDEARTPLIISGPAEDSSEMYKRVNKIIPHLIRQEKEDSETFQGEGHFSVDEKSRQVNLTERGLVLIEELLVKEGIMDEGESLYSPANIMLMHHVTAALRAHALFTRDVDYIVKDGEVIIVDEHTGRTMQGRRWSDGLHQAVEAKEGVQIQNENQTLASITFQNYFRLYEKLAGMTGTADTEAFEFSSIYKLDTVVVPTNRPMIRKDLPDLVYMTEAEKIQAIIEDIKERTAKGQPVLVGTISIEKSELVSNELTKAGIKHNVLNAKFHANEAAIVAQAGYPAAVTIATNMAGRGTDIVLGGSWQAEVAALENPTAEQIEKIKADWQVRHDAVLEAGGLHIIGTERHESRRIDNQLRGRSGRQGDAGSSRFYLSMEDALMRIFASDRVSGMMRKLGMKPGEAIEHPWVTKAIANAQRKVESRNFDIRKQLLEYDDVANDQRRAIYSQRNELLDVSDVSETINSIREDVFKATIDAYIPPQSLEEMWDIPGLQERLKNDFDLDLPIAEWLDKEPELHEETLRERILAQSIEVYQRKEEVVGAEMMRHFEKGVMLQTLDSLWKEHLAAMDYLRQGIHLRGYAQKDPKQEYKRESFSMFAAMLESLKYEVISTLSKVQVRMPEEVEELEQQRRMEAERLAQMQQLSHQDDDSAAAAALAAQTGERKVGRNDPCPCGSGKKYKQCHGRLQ
Sequence of Sialic acid-binding Ig-like lectin 9 (Homo sapiens) (Q9Y336 whole entry): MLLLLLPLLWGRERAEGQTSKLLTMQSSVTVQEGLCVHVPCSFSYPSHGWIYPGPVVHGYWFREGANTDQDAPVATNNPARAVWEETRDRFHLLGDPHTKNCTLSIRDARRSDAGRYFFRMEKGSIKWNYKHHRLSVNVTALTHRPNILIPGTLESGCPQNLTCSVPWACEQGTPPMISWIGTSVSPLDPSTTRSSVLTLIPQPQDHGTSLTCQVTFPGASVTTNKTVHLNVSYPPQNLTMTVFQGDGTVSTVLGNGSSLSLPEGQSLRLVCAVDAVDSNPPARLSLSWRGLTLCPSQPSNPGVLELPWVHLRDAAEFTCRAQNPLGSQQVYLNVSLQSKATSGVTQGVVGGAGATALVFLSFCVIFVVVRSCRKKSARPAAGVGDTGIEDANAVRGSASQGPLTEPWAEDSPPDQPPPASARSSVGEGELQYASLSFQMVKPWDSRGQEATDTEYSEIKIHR
Sequence of Chromo domain-containing protein 1 (Saccharomyces cerevisiae (strain ATCC 204508 / S288c) (Baker's yeast)) (P32657 whole entry, the tested form may be a part): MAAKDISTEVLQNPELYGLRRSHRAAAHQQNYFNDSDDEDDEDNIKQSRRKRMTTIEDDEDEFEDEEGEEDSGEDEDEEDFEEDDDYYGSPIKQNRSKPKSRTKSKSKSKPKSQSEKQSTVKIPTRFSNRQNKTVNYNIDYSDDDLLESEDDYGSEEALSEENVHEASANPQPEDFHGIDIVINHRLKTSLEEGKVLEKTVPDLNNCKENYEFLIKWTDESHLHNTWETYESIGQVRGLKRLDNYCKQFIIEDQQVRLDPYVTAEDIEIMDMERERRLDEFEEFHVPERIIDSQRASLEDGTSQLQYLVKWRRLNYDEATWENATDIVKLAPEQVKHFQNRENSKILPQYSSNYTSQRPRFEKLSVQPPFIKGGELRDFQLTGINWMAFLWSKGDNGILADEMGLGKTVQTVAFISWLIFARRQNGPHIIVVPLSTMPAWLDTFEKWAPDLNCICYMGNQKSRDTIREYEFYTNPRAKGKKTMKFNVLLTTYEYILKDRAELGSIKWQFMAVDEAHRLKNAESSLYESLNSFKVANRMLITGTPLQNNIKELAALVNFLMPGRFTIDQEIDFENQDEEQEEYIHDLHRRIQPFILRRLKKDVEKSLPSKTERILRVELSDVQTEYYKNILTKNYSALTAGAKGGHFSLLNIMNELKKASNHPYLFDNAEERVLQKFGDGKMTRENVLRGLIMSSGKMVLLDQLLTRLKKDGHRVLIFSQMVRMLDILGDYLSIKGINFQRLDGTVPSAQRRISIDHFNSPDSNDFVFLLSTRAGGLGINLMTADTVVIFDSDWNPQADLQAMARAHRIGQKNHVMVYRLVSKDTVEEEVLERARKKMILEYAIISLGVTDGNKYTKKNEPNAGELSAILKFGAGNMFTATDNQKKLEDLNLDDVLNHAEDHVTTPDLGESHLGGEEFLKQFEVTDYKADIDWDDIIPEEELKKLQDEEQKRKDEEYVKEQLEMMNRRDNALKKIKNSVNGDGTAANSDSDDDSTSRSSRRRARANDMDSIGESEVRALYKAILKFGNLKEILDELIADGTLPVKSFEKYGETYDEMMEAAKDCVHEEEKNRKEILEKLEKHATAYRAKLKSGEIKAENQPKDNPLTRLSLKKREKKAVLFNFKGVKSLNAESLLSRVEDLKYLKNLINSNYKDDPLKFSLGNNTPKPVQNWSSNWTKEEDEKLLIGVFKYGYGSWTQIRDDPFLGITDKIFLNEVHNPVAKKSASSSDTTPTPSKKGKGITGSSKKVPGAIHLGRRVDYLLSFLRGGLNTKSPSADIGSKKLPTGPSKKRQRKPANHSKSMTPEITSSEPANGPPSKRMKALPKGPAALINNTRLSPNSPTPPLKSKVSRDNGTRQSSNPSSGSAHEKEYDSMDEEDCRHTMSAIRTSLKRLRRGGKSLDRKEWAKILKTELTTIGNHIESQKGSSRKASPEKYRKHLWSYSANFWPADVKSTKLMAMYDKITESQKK

As to `Cn1cnc2c1C(COCc1ccccc1)N(Cc1ccncc1)CC2` (stereo not drawn), the Percent Effect was -1.94% in experiment [1]; 2.67% in experiment [2]; -0.486% in [3]; 11.9% in experiment [4]; -1.16% in the experiment on Trypanosoma cruzi; -25.6% in experiment [5]. Further, the Percent Effect is 7.69% in [6]; -15.2% in the experiment listed under Homo sapiens; 3.12% in [7]; 10% in experiment [8]; -6.37% in [9].
Regarding `Cc1nc(CN2CCOCC3(CCN(c4cccnc4)CC3)C2)cs1`, the Percent Effect in experiment [1] was -4.45%; in experiment [2], 5.41%; in experiment [3], 0.402%; in experiment [4], -0.618%; in the experiment with Trypanosoma cruzi, -2.34%; in [5], 2.08%. The Percent Effect was determined as 14.4% in experiment [6]; 4.77% in the experiment listed under Homo sapiens; 3.96% in [7]; 11% in experiment [8]; 3.31% in experiment [9].
Turning to `Cc1ccc(-c2nnc(CN3CCOC(Cn4cccn4)C3)o2)cc1` (stereo not drawn), the Percent Effect was -4.11% in experiment [1]; 10.1% in experiment [2]; -1.13% in experiment [3]; 4.66% in experiment [4]; 0.661% in the experiment with Trypanosoma cruzi; 3.42% in [5]. For the same compound, the Percent Effect is 7.45% in experiment [6]; 4.27% in the experiment filed under Homo sapiens; 2.46% in experiment [7]; 11.4% in experiment [8]; -5.6% in experiment [9].
Turning to `COCCN1CC[C@@H]2O[C@@H](COCC(=O)N3CCCC3)CC[C@@H]21`, the Percent Effect was -3.65% in experiment [1]; 5.48% in experiment [2]; -6.36% in experiment [3]; 2.85% in [4]; 7.94% with Trypanosoma cruzi; -3.99% in experiment [5]. The Percent Effect was 3.85% in experiment [6]; -31.2% in the experiment listed under Homo sapiens; 7.29% in [7]; 13.6% in [8]; -5.05% in experiment [9].
Consider `Cc1cc(CN2CC[C@H]3C[C@H](C(=O)N4CCC(C)CC4)O[C@H]3C2)no1`, for which the Percent Effect in experiment [1] was -3.17%; in experiment [2] it was 10.8%; in [3], 0.505%; in experiment [4], -2.16%; in the experiment with Trypanosoma cruzi, -1.07%; in experiment [5], 2.87%. Further, the Percent Effect was 22.5% in experiment [6]; -12.1% in the experiment filed under Homo sapiens; 0% in [7]; 12.8% in [8]; -2.88% in [9].
Regarding `CNS(=O)(=O)CCCN1CCCC1c1cc(C)on1` (stereo not drawn), the Percent Effect in experiment [1] was -2.37%; in experiment [2], 0%; in [3], 1.65%; in experiment [4], -3.19%; in the experiment on Trypanosoma cruzi it was -3.68%; in [5] it was -1.52%. For the same compound, the Percent Effect is 4.5% in experiment [6]; 13.8% in the experiment listed under Homo sapiens; 0.493% in experiment [7]; -3.8% in experiment [8]; 0.192% in experiment [9].
For `CCOc1cccc(C(C)NC(=O)N2CCC(C(N)=O)CC2)c1` (stereo not drawn), the Percent Effect is -2.51% in experiment [1]; 2.7% in experiment [2]; -1.93% in experiment [3]; 5.06% in [4]; -1.93% with Trypanosoma cruzi; -0.952% in experiment [5]. In addition, the Percent Effect in [6] is 3.97%; in the experiment listed under Homo sapiens, 14.3%; in experiment [7], 3.7%; in experiment [8], 9.76%; in experiment [9], -1.95%.
With `Cc1ncc(CNC(=O)N(C)C2CCN(c3ccccc3)C2=O)s1` (stereo not drawn), the Percent Effect is -4.68% in experiment [1]; 5.26% in experiment [2]; 1.78% in experiment [3]; -2.39% in [4]; -4.51% in the experiment on Trypanosoma cruzi; 3.45% in experiment [5]. The Percent Effect was 4.51% in [6]; 15.1% in the experiment filed under Homo sapiens; 2.45% in experiment [7]; 0% in experiment [8]; -3.16% in experiment [9].

Source of the values: ChEMBL document CHEMBL3988442, “University of Dundee, Small-Polar-MMV Screening Library” (2021).
